Measurements: PubChem BioAssay (Tox21)
Records with an inconclusive call do not appear. Entries that show only a call come without a potency. Unmarked numbers belong to inactive results. The source made the active and inactive calls. Calls follow the shape of the dose curve; as a rule, active = well fitted cell-killing curve with a large enough effect in the repeat runs; inconclusive = weak or mixed curves, or effect the other way; inactive = flat fitted curve, though single readings scatter.

Experiment: cAMP Responsive Elements (CRE) small molecule agonists, cell-based qHTS assay: qHTS cell viability counter screen (AID 2060914);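 also: viability read after 3 h of compound exposure; nearly all actives have a fitted effect of over 50% in size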
Conditions: CRE-bla HEK293T viability, CellTiter-Glo luminescence, 5 h; series mostly up to 92.4 µM
Method in brief: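 CRE-bla HEK 293T cells, plated 18 h at 37 °C, were exposed to compounds for 3 h at 37 °C/5% CO2. Viability was then measured in the same wells by CellTiter-Glo luminescence after 30 min at room temperature.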

Structure (SMILES) | activity change, negative = cytotoxicity | Potency
CC(C)C[C@@H](N)C(=O)O | -6.51% [at 18.9 µM] | –
O=S1(=O)CCCC1 | – | inactive
CCOc1ccc(NC(C)=O)cc1N | – | inactive
C=CC(C)(CCC=C(C)C)OC(=O)C(C)C (stereo not given) | – | inactive
CCOc1ccc(Cc2nccc3cc(OCC)c(OCC)cc23)cc1OCC | – | inactive
CC(C)(C)c1ccc(OC(=O)c2ccccc2O)cc1 | – | inactive
O=S1(=O)N=C(O)c2ccccc21 | – | inactive
CC(=O)OCCN(CCOC(C)=O)c1ccc(N=Nc2ccc([N+](=O)[O-])cc2C#N)cc1 | – | inactive
CCCC1CCC(=O)CC1 | – | inactive
CCCCCc1ccco1 | – | inactive
C[Si](C)=O | -0.0708% [at 8.39 µM] | –
CC(C)(N=C=O)c1cccc(C(C)(C)N=C=O)c1 | – | inactive
CC(=O)/C=C/C1=C(C)CCCC1(C)C | – | inactive
Cc1ccc(S(=O)(=O)NC(=O)NC2CCCCCCC2)cc1 | – | inactive
O=C(O)CCNC(=O)c1ccc(N=Nc2ccc(O)c(C(=O)O)c2)cc1 | – | inactive
CCCCCCCCCCC=CC1CC(=O)OC1=O (stereo not given) | – | inactive
NC(=O)c1ncn([C@@H]2O[C@H](CO)[C@@H](O)[C@H]2O)c1O | – | inactive
Cc1cccc(Nc2ccccc2C(=O)O)c1C | – | inactive
Cc1cccc(C)c1O | – | inactive
O=C(O)[C@@H](O)[C@H](O)[C@H](O)[C@@H](O)C(=O)O | – | inactive

Structure (SMILES) | activity change, negative = cytotoxicity | Potency
CC(CO)(CO)[N+](=O)[O-] | – | inactive
CC(C)NC[C@@H](O)COc1ccc(CC(N)=O)cc1 | – | inactive
CCOc1ncc(F)c(=O)[nH]1 | – | inactive
CCCCCCCCCCCCc1ccccc1 | – | inactive
CCCCCCCC/C=C\CCCCCCCC(=O)OCCCC | -19.4% [at 18.9 µM] | –
C=CCCCCCCCCC=O | – | inactive
CCCCCCCCCCCCCCCC(=O)OCC | – | inactive
CCN(Cc1cccnc1)C(=O)c1cccc(Cl)c1[C@]1(C)C(=O)N(Cc2ccc(OC)cc2OC)c2ccc(Cl)cc21 | – | inactive
CCC(C)(Oc1ccc(C2(c3ccc(OC(C)(CC)C(=O)O)cc3)CCCCC2)cc1)C(=O)O (stereo not given) | – | inactive
CC(C(=O)O)c1ccc(C(=O)c2cccs2)cc1 (stereo not given) | – | inactive
CC(=O)OCC(C)C | – | inactive
O=c1cc(O)c(Cl)c[nH]1 | – | inactive
Nc1ccccn1 | – | inactive
CC1=CC[C@H](C(C)C)C=C1 | – | inactive
CC[C@H](C)[C@@H](C(=O)O)n1sc2ccccc2c1=O | – | inactive
CC(=O)OC/C=C(/C)CCC=C(C)C | – | inactive
O=C(O)C(=O)Cc1ccccc1 | – | inactive
CN(C)CCCSc1ccccc1NC(=O)/C=C/c1ccccc1 | – | inactive
CC1CC(O)CC(C)(C)C1 (stereo not given) | – | inactive
CCCCCCCC#N | – | inactive
